From PubChem BioAssay (Tox21)
Records with an inconclusive call do not appear. A call without a number means that no potency is given here. Active and inactive are the calls of the source. Unless noted, calls come from the whole dose curve; as a rule, active = well fitted curve in the direction sought with a large enough effect in the repeat runs; inconclusive = weak or mixed curves; inactive = no such curve, though single readings can be large; an effect the other way counts as inactive or inconclusive.

tested on: not listed separately; test: qHTS assay to identify small molecule antagonists of the retinoid-related orphan receptor gamma (ROR-gamma) signaling pathway - cell viability counter screen (AID 1159520); conditions: Tet-on RORgamma CHO cells viability, ATP luminescence, 16 h; series mostly up to 92.4 µM; note: nearly all actives have a fitted effect of over 50% in size; note: potency is the fitted concentration of half-maximal effect
Procedure, shortened: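 Tet-on ROR gamma CHO cells were given compounds for 2 hr, then doxycycline hyclate at 1 uM final, and incubated 16 hr at 37 C. Viability was measured as ATP content by CellTiter-Glo luminescence.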

SMILES	Potency
N#CCc1ccc(Cl)cc1	inactive
Clc1ccc(Oc2ccccc2)cc1	inactive
O=C(Cl)c1ccc(Cl)cc1	inactive
CCOC(=O)c1ccccc1S(=O)(=O)NC(=O)Nc1nc(Cl)cc(OC)n1	inactive
CC(=O)c1ccc(-c2ccccc2)cc1	inactive
N#Cc1ccccc1Cl	inactive
Cc1ccc(CCl)cc1	inactive
CN(CCCC(O)c1cccnc1)N=O (centres undefined)	inactive
Clc1ccc(-c2ccccc2)cc1	inactive
COP(=O)(CCC(=O)NCO)OC	inactive
COC[C@H](C)N(C(=O)CCl)c1c(C)csc1C	inactive
CC(=[OH+])/C=C(/C)[O-].CC(=[OH+])/C=C(\C)[O-].CC(=[OH+])/C=C(\C)[O-].[Al]	inactive
CC(C)CBr	inactive
Oc1ccccc1Br	inactive
C[As+](C)(C)CC(=O)[O-]	inactive
COCC(=O)N(c1c(C)cccc1C)[C@H](C)C(=O)OC	inactive
CCc1ccccc1C	inactive
Cl/C=C\CCl	inactive
Clc1ccc(-c2ccc(Cl)c(Cl)c2Cl)c(Cl)c1Cl	inactive

SMILES	Potency
ClC1=C(Cl)[C@]2(Cl)[C@@H]3[C@@H](Cl)[C@H](Cl)C[C@@H]3[C@@]1(Cl)C2(Cl)Cl	inactive
ClCCN1CCOCC1	inactive
C[C@@H](Oc1ccc(Cl)cc1Cl)C(=O)O	inactive
N#Cc1ccccc1N	inactive
CC(=[OH+])/C=C(/C)[O-].CC(=[OH+])/C=C(\C)[O-].CC(=[OH+])/C=C(\C)[O-].[Fe]	inactive
CCC(C)c1cc(C(C)(C)C)cc(-n2nc3ccccc3n2)c1O (centres undefined)	inactive
CCOP(=S)(OCC)SCCS(=O)(=O)CC	inactive
Nc1ccc([N+](=O)[O-])cc1Cl	inactive
O=[N+]([O-])c1cc(Cl)ccc1Cl	inactive
ClCc1ccccc1CCl	43.3 µM (active)
CCSC(C)CC1CC(=O)C(/C(CC)=N/OC/C=C/Cl)=C(O)C1 (centres undefined)	inactive
BrCC(Br)c1ccccc1 (centres undefined)	inactive
C=CC(=O)N(C)C	inactive
Cc1cc(Cl)ccc1O[C@H](C)C(=O)O	inactive
ClC1=C(Cl)[C@]2(Cl)[C@@H]3[C@@H](Cl)[C@@H](Cl)C[C@@H]3[C@@]1(Cl)C2(Cl)Cl	inactive
C=CCOC(N)=O	inactive
COP(N)(=S)OC	inactive
C=COCCCl	inactive
Cn1[nH]nnc1=S	inactive

target: Nuclear receptor ROR-gamma (Homo sapiens) (UniProt P51449); test: qHTS assay to identify small molecule antagonists of the retinoid-related orphan receptor gamma (ROR-gamma) signaling pathway (AID 1159521; note: nearly all actives have a fitted effect of over 50% in size; note: potency is the fitted concentration of half-maximal effect); conditions: Tet-on RORgamma CHO cells, RORE-luciferase, 16 h; series mostly up to 92.4 µM
Procedure, shortened: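 Luminescence readout (ONE-Glo, 30 min RT) after 16 h doxycycline induction; loss of signal scored as antagonism. CHO cells with TET-inducible RORγ and RORE-LUC reporter; compounds added 2 h before 1 uM final doxycycline.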

SMILES	Potency
N#CCc1ccc(Cl)cc1	inactive
Clc1ccc(Oc2ccccc2)cc1	inactive
O=C(Cl)c1ccc(Cl)cc1	inactive
CCOC(=O)c1ccccc1S(=O)(=O)NC(=O)Nc1nc(Cl)cc(OC)n1	inactive
CC(=O)c1ccc(-c2ccccc2)cc1	inactive
N#Cc1ccccc1Cl	inactive
Cc1ccc(CCl)cc1	inactive
CN(CCCC(O)c1cccnc1)N=O (centres undefined)	inactive
Clc1ccc(-c2ccccc2)cc1	inactive
COP(=O)(CCC(=O)NCO)OC	inactive
COC[C@H](C)N(C(=O)CCl)c1c(C)csc1C	inactive
CC(=[OH+])/C=C(/C)[O-].CC(=[OH+])/C=C(\C)[O-].CC(=[OH+])/C=C(\C)[O-].[Al]	inactive
CC(C)CBr	inactive
Oc1ccccc1Br	inactive
C[As+](C)(C)CC(=O)[O-]	inactive
COCC(=O)N(c1c(C)cccc1C)[C@H](C)C(=O)OC	inactive
CCc1ccccc1C	inactive
Cl/C=C\CCl	inactive
Clc1ccc(-c2ccc(Cl)c(Cl)c2Cl)c(Cl)c1Cl	inactive

SMILES	Potency
ClC1=C(Cl)[C@]2(Cl)[C@@H]3[C@@H](Cl)[C@H](Cl)C[C@@H]3[C@@]1(Cl)C2(Cl)Cl	inactive
ClCCN1CCOCC1	inactive
C[C@@H](Oc1ccc(Cl)cc1Cl)C(=O)O	inactive
N#Cc1ccccc1N	inactive
CC(=[OH+])/C=C(/C)[O-].CC(=[OH+])/C=C(\C)[O-].CC(=[OH+])/C=C(\C)[O-].[Fe]	inactive
CCC(C)c1cc(C(C)(C)C)cc(-n2nc3ccccc3n2)c1O (centres undefined)	inactive
CCOP(=S)(OCC)SCCS(=O)(=O)CC	inactive
Nc1ccc([N+](=O)[O-])cc1Cl	inactive
O=[N+]([O-])c1cc(Cl)ccc1Cl	inactive
ClCc1ccccc1CCl	54.5 µM (active)
CCSC(C)CC1CC(=O)C(/C(CC)=N/OC/C=C/Cl)=C(O)C1 (centres undefined)	inactive
BrCC(Br)c1ccccc1 (centres undefined)	inactive
C=CC(=O)N(C)C	inactive
Cc1cc(Cl)ccc1O[C@H](C)C(=O)O	inactive
ClC1=C(Cl)[C@]2(Cl)[C@@H]3[C@@H](Cl)[C@@H](Cl)C[C@@H]3[C@@]1(Cl)C2(Cl)Cl	inactive
C=CCOC(N)=O	inactive
COP(N)(=S)OC	inactive
C=COCCCl	inactive
Cn1[nH]nnc1=S	inactive

tested on: not listed separately; test: qHTS assay to identify small molecule agonists of the AP-1 signaling pathway - cell viability counter screen (AID 1159525; calls by dose curve; note: nearly all actives have a fitted effect of over 55% in size); conditions: ME-180 (cervical carcinoma) AP-1-bla cells viability, ATP luminescence, 5 h; series mostly up to 76.8 µM
Procedure, shortened: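 AP-1-bla ME-180 cells in Opti-MEM with 0.5% dialyzed FBS, compound exposure 5 h at 37 C in 15-point titration. Viability read in the same wells as ATP content by CellTiter-Glo luminescence, normalised to tetra-n-octylammonium bromide and DMSO controls.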

SMILES	Potency
N#CCc1ccc(Cl)cc1	inactive
Clc1ccc(Oc2ccccc2)cc1	inactive
O=C(Cl)c1ccc(Cl)cc1	inactive
CCOC(=O)c1ccccc1S(=O)(=O)NC(=O)Nc1nc(Cl)cc(OC)n1	inactive
CC(=O)c1ccc(-c2ccccc2)cc1	inactive
N#Cc1ccccc1Cl	inactive
Cc1ccc(CCl)cc1	inactive
CN(CCCC(O)c1cccnc1)N=O (centres undefined)	inactive
Clc1ccc(-c2ccccc2)cc1	inactive
COP(=O)(CCC(=O)NCO)OC	inactive
COC[C@H](C)N(C(=O)CCl)c1c(C)csc1C	inactive
CC(=[OH+])/C=C(/C)[O-].CC(=[OH+])/C=C(\C)[O-].CC(=[OH+])/C=C(\C)[O-].[Al]	inactive
CC(C)CBr	inactive
Oc1ccccc1Br	inactive
C[As+](C)(C)CC(=O)[O-]	inactive
COCC(=O)N(c1c(C)cccc1C)[C@H](C)C(=O)OC	inactive
CCc1ccccc1C	inactive
Cl/C=C\CCl	inactive
Clc1ccc(-c2ccc(Cl)c(Cl)c2Cl)c(Cl)c1Cl	inactive

SMILES	Potency
ClC1=C(Cl)[C@]2(Cl)[C@@H]3[C@@H](Cl)[C@H](Cl)C[C@@H]3[C@@]1(Cl)C2(Cl)Cl	inactive
ClCCN1CCOCC1	inactive
C[C@@H](Oc1ccc(Cl)cc1Cl)C(=O)O	inactive
N#Cc1ccccc1N	inactive
CC(=[OH+])/C=C(/C)[O-].CC(=[OH+])/C=C(\C)[O-].CC(=[OH+])/C=C(\C)[O-].[Fe]	inactive
CCC(C)c1cc(C(C)(C)C)cc(-n2nc3ccccc3n2)c1O (centres undefined)	inactive
CCOP(=S)(OCC)SCCS(=O)(=O)CC	inactive
Nc1ccc([N+](=O)[O-])cc1Cl	inactive
O=[N+]([O-])c1cc(Cl)ccc1Cl	inactive
ClCc1ccccc1CCl	inactive
CCSC(C)CC1CC(=O)C(/C(CC)=N/OC/C=C/Cl)=C(O)C1 (centres undefined)	inactive
BrCC(Br)c1ccccc1 (centres undefined)	inactive
C=CC(=O)N(C)C	inactive
Cc1cc(Cl)ccc1O[C@H](C)C(=O)O	inactive
ClC1=C(Cl)[C@]2(Cl)[C@@H]3[C@@H](Cl)[C@@H](Cl)C[C@@H]3[C@@]1(Cl)C2(Cl)Cl	inactive
C=CCOC(N)=O	inactive
COP(N)(=S)OC	inactive
C=COCCCl	inactive
Cn1[nH]nnc1=S	inactive
